FAS TE block = inhibitors of human fatty acid synthase thioesterase domain. recombinant FAS-TE, OMFH fluorogenic substrate, fluorescence endpoint. P49327. inhibition, % at 15 µM. 0.67% of 360,000 active;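 active means compounds whose normalised, plate-corrected inhibition of enzyme fluorescence in the single-dose primary screen is 50% or more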;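 further: 0% = DMSO with enzyme and 100% = substrate without enzyme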
Target sequence (P49327 whole entry, looked up, the tested form may be a part): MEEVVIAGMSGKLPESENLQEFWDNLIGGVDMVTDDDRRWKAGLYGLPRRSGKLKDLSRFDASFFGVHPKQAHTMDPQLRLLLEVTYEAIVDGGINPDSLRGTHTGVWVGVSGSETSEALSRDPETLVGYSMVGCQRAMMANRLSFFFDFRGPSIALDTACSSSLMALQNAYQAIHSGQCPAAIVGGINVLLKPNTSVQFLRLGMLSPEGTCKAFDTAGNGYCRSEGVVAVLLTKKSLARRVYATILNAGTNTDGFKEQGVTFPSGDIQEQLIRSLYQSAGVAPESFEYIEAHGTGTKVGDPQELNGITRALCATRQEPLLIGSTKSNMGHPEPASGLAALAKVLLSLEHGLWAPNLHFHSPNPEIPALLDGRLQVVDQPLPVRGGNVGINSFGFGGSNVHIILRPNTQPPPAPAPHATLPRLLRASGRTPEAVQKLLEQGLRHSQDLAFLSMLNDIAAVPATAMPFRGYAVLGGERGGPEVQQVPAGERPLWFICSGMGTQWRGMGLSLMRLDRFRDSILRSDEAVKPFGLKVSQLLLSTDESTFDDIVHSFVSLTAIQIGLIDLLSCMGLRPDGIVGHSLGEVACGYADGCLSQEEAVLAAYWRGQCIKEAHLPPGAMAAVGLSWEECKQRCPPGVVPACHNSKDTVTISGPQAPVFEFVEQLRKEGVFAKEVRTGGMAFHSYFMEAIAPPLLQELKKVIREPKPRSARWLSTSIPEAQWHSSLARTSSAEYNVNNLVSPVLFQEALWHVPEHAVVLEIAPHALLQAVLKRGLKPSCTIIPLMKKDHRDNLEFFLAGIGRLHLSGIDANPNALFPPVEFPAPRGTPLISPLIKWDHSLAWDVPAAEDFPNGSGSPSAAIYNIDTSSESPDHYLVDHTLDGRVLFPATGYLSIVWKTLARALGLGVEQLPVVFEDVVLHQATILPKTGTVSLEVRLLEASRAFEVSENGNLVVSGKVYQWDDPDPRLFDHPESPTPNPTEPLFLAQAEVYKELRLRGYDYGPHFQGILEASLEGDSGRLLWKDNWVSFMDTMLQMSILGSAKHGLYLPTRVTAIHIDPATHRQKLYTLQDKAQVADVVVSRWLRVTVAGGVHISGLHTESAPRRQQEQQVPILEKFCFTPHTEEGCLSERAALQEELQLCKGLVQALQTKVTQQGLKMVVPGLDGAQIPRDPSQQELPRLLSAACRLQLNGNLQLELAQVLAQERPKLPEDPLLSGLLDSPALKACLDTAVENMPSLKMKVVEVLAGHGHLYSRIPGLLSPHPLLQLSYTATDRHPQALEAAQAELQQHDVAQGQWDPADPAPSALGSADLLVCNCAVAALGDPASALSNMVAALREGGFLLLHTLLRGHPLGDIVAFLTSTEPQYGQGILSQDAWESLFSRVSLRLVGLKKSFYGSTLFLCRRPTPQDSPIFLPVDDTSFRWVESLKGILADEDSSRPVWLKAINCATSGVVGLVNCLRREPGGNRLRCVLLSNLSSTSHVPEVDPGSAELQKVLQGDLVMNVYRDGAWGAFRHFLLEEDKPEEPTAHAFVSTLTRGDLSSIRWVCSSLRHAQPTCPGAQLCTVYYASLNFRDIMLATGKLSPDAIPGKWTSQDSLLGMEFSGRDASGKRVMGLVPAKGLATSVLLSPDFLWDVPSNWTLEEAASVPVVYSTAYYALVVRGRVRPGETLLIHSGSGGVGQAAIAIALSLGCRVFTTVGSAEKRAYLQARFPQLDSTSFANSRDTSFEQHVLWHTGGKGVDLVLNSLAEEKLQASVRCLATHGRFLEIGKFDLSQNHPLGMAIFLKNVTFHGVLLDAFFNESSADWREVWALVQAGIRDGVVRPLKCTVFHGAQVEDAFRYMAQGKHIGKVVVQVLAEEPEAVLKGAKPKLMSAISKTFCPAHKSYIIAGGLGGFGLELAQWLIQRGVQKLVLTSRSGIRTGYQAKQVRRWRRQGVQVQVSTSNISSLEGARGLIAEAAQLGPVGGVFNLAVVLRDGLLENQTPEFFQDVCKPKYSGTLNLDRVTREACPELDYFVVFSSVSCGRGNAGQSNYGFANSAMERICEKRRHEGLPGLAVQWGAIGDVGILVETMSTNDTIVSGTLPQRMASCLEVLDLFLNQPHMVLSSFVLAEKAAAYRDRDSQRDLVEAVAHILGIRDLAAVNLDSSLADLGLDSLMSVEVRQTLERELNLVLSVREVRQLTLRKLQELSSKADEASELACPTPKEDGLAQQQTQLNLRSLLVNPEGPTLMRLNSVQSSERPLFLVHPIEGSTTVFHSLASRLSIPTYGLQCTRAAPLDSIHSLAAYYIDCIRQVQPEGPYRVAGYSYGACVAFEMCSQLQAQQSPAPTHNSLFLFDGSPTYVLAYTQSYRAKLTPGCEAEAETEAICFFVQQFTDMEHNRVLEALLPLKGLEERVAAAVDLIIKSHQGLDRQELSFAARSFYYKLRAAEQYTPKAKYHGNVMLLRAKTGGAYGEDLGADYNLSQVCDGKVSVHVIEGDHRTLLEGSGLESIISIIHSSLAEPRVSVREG
NR3A LBD binder = modulates the human NR3A ligand-binding domain | Tm shift relative to glycine control, % at 25 µM | NR3A LBD differential scanning fluorimetry, Tm shift; 0% = protein alone, 100% = glycine-bound protein | 2.5% of 340,000 active;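 active means melting temperature shift of at least 10% of the positive control shift, at one fixed dose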
ADAM17 inh = ADAM17 inhibition, QFRET primary screen; P78536; recombinant ADAM17, EDANS/DABCYL FRET peptide cleavage; inhibition, % at 6.95 µM; 0.83% of 370,000 active; AID 720648;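 active means inhibition above the mean of compounds lying between control limits plus 3 SD, set per campaign, cut at about 8.5% in these data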;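 further: 0% = DMSO-only wells as the low control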
aDG glyco act = increases alpha dystroglycan glycosylation. Pro5-aDG cells, alpha-DG glycosylation AlphaScreen (IIH6); 0% Pro5, 100% B10-LARGE cell signal. activation, % at 10 µM. 0.22% of 360,000 active. AID 624168;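 active means activation of at least 8% versus controls, or a plate z-score of at least 8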;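 further: Pro5 are CHO cells carrying HIG-tagged alpha-DG that lacks glycosylation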
ADAM10 inh = inhibitors of human ADAM10; O14672; 0.62% of 370,000 active; inhibition, % at 7 µM; recombinant ADAM10, EDANS/DABCYL FRET peptide cleavage, 3 h; AID 720582;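 active means inhibition above a per-campaign cutoff equal to the mean of compounds falling between control-based bounds plus 3 SD, cut at about 20% in these data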;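 further: 0% = DMSO wells while the 100% control is not disclosed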
ADAM10 confirm = human ADAM10 inhibition, confirmation; shares compounds with ADAM10 inh; ADAM10 QFRET peptide cleavage, EDANS fluorescence; 1% of 2,100 active; inhibition, % at 6.95 µM; AID 743208;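 active means inhibition above about 20% chosen separately for each screening run, limit read from the data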;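 further: 0% = DMSO wells and 100% = marimastat wells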
ADAM17 counter = counter-screen for ADAM10 exosite inhibitors: inhibitors of human ADAM17. AID 743214. shares compounds with ADAM10 inh. 0.5% of 2,100 active. inhibition, % at 6.95 µM. ADAM17 QFRET peptide cleavage, EDANS fluorescence;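 active means mean triplicate inhibition above the solvent-only control wells' mean plus 3 SD, cut at about 12% in these data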;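 further: 0% = DMSO wells and 100% = marimastat wells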
ADAM10 counter = counter-screen for ADAM17 exosite inhibitors: inhibitors of human ADAM10; shares compounds with ADAM17 inh; recombinant ADAM10, EDANS/DABCYL FRET peptide cleavage, 3 h; inhibition, % at 6.95 µM; 47% of 2,900 active; AID 743256;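 active means mean inhibition over the triplicate runs exceeds the activity threshold set in the earlier primary screen, cut at about 20% in these data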;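 further: 0% = DMSO wells and 100% = marimastat wells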
ADAM17 confirm = confirmation of inhibitors of human ADAM17 | recombinant ADAM17, EDANS/DABCYL QFRET peptide cleavage | inhibition, % at 6.95 µM | shares compounds with ADAM17 inh | 65% of 2,900 active;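 active means mean inhibition across replicates above the hit cutoff set in the primary screen, cut at about 8.5% in these data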;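 further: 0% = DMSO wells and 100% = marimastat wells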
* = called active by the depositor; x = not tested or not shown. Most compounds without a hit are left out; they make up all but 4% or so of the library.

SMILES | FAS TE block | NR3A LBD binder | ADAM17 inh | aDG glyco act | ADAM10 inh | ADAM10 confirm | ADAM17 counter | ADAM10 counter | ADAM17 confirm
Cn1c(=O)oc2cc(S(=O)(=O)NCCC(=O)NC3CCCC3)ccc21 | -8 | 0 | -5 | 0 | 0 | x | x | x | x
COc1ccc(CN2CCN(CC(=O)Nc3ccccc3C(=O)NC3CC3)CC2)cc1F | -6 | 0 | -2 | 0 | -6 | x | x | x | x
COc1ccc(NC(=O)c2cc(-c3ccc(F)cc3OC(C)C)n[nH]2)c(OC)c1 | 27 | x | 7 | 0 | 17 | x | x | x | x
O=C(Nc1c(-c2ccccc2)[nH][nH]c1=O)c1cnccn1 | x | x | -4 | 0 | -11 | x | x | x | x
COc1cc(CCc2ccccc2)c(C(=O)O)c(O)c1CC=C(C)C | 19 | -4 | 5 | 0 | -6 | x | x | x | x
CCOC(=O)C1CCN(S(=O)(=O)c2ccccc2)CC1 | -2 | 1 | 3 | 0 | 5 | x | x | x | x
CC(=O)c1cc(N2CCOCC2)ccc1[N+](=O)[O-] | 2 | 1 | -3 | 0 | 1 | x | x | x | x
OC(c1ccccc1)(c1nc(-c2cccc(C(F)(F)F)c2)cs1)C(F)(F)F (stereo not given) | 35 | x | 14* | 0 | 26* | 16 | 4 | 35* | 19*
COc1ccc(C(C)(C)C)cc1NC(=O)Nc1ccc2c(c1)OCO2 | 32 | 8 | 10* | 0 | 24* | 5 | 2 | 41* | 24*
CCN(CC)S(=O)(=O)c1ccc(OC)c(NC(=O)C(C)Oc2ccc3c(C)cc(=O)oc3c2)c1 (stereo not given) | 17 | 1 | -14 | 1 | -45 | x | x | x | x
COc1ccccc1NC(=O)c1sc(Cl)nc1C | -4 | 0 | 1 | 0 | -11 | x | x | x | x
Cc1ccc(NC(=O)C(OC(=O)c2ccc(NC(N)=O)cc2)c2ccccc2)cc1Cl (stereo not given) | 38 | 26* | 18* | 0 | 32* | 7 | 2 | 11 | 9.7*
O=C(CN1C(=O)NC(Cc2c[nH]c3ccccc23)C1=O)Nc1cccc(S(=O)(=O)N2CCCCCC2)c1 (stereo not given) | 4 | 16* | 11* | 0 | 21* | 4 | 1 | 28* | 17*
Fc1cccc(Cl)c1CSc1nnc(CNc2ccccc2)o1 | 24 | -5 | 14* | 0 | 24* | 0 | 0 | 12 | 7
COc1cccc(NCc2cc(=O)oc3cc(C)c(O)cc23)c1 | 5 | -13 | 0 | 0 | 1 | x | x | x | x
CCOC(=O)C1=C(C)Nc2ccccc2N/C1=N\S(=O)(=O)c1cccc(Cl)c1 | -3 | -3 | -1 | 0 | -6 | x | x | x | x
COc1cccc(-c2ccc3ncnc(NCc4ccc5c(c4)OCO5)c3c2)c1 | 14 | -4 | 11* | 1 | 16 | x | x | -4 | 2
O=C(CN1CCN(c2ccc(O)cc2)CC1)NCC(=O)Nc1ccc(F)c(F)c1F | -2 | -1 | -1 | 1 | -11 | x | x | x | x
Cc1ccc(NC(=O)c2sc3ncn(CC(=O)N4CCN(c5ccccn5)CC4)c(=O)c3c2C)cc1 | -1 | x | 8 | 0 | 4 | x | x | x | x
O=C(Cc1cccs1)Nc1ccc(C(=O)O)cc1 | -6 | 0 | -5 | 2 | -2 | x | x | x | x
COc1ccc(CNC(=O)C2(c3ccc(Cl)cc3)CC2)cc1 | 9 | -2 | 3 | 0 | 21* | 0 | 0 | x | x
C[C@@H]1CN([C@@H](C)CO)C(=O)c2cc(NC(=O)Nc3ccc(F)cc3)ccc2O[C@@H]1CN(C)Cc1ccc(Oc2ccccc2)cc1 | 22 | 12* | 11* | 3 | 24* | 19 | 7 | 48* | 23*
C(=C\c1ccccc1)/CN1CCN(C(c2ccccc2)c2nnnn2-c2ccc3c(c2)OCCO3)CC1 (stereo not given) | 24 | x | 14* | 0 | 29* | 5 | 2 | 20* | 9.9*
COc1ccc(C(=O)/C=C/c2ccccc2C(F)(F)F)cc1 | 12 | -36 | 6 | 0 | 20* | 2 | 0 | x | x
CCCCCCCCN1C(=O)[C@H](CC(=O)NCc2ccc(OC)c(OC)c2)C[C@@]2(C(=O)OCC)CCCC=C12 | 14 | x | 13* | 0 | 31* | 4 | 1 | 41* | 22*
SMILES | FAS TE block | NR3A LBD binder | ADAM17 inh | aDG glyco act | ADAM10 inh | ADAM10 confirm | ADAM17 counter | ADAM10 counter | ADAM17 confirm
CCN(CC)S(=O)(=O)c1ccc(C)c(NC(=S)NNC(=O)C2CC2)c1 | -13 | -2 | 9.7* | 0 | 24* | 1 | 0 | -5 | 2
O=C(COc1ccc(Br)cc1)N1CCN(c2ccc([N+](=O)[O-])c(N3CCCCC3)c2)CC1 | 28 | -4 | 11* | 0 | 24* | 8 | 1 | 32* | 18*
COc1ccc(OC)c(NC(=O)C2C3C=CC(C3)C2C(=O)NCc2ccccn2)c1 (stereo not given) | -7 | -2 | 9.6* | 0 | 30* | -1 | -1 | 3 | 8
CC(CC(=O)Nc1cc([N+](=O)[O-])ccc1Cl)c1ccccc1 (stereo not given) | 48 | 3 | -5 | 0 | -4 | x | x | x | x
C/C(=N\N=C(/N)SC1CC(=O)N(c2ccccc2)C1=O)c1cccs1 (stereo not given) | -1 | -2 | 8.6* | 0 | 22* | 2 | 0 | 15 | 12*
Cc1ccc(S(=O)(=O)NC(=O)C2(C)CCN2C(=O)c2c(C)noc2C)cc1 (stereo not given) | -6 | x | -3 | 0 | -12 | x | x | x | x
C=CC[C@H](CC(=O)N(CCO)Cc1ccccc1)C(=O)N[C@@H](C)COC(=O)[C@@H](CC=C)Cc1ccc(F)cc1 | -2 | 1 | -1 | 0 | -4 | x | x | x | x
O=C(Cc1ccccc1)Nc1ccc(NC(=O)c2ccc(Br)cc2)cc1 | -2 | 2 | 0 | 0 | 3 | x | x | x | x
COc1cccc(-n2nnc3c(=O)n(Cc4cccc(F)c4)cnc32)c1 | 15 | -1 | 1 | 0 | 6 | x | x | x | x
COc1cc(C(=O)Nc2c(C(=O)N3CCOCC3)oc3ccccc23)cc(OC)c1OC | 2 | 2 | 1 | 0 | -7 | x | x | x | x
C[C@H](NC(=O)c1nc[nH]c1C(=O)N[C@@H](Cc1ccccc1)C(=O)OC(C)(C)C)c1ccccc1 | 17 | -14 | 18* | 0 | 37* | 10 | 3 | 55* | 28*

Compound activity as filed in PubChem BioAssay.
